Test results from the supplement of paper PMC13380429.
Values without a mark were called inactive.

Test system: Vero E6 infected with SARS-CoV-2
Assay: inhibition of SARS-CoV-2 cytopathic effect; higher = more antiviral protection, active = above 15
Conditions: 48 h

Compound | inhibition of SARS-CoV-2 cytopathic effect (1 nM) | inhibition of SARS-CoV-2 cytopathic effect (8.33 nM) | inhibition of SARS-CoV-2 cytopathic effect (100 nM) | inhibition of SARS-CoV-2 cytopathic effect (833.33 nM) | inhibition of SARS-CoV-2 cytopathic effect (10000 nM)
CC12CCC(C(=O)N(CCCCN3CCN(c4ccccn4)CC3)C1=O)C2(C)C (stereo not given) [piricapiron] | -2.91% | -0.34% | -1.87% | 0.95% | 1.64%
C[C@@H]1Cc2c([nH]c3ccccc23)[C@@H](c2c(F)cc(/C=C/C(=O)O)cc2F)N1CC(C)(C)F | 0.69% | 1.08% | -2.47% | -1.93% | -3.78%
COc1ccccc1N1CCN(CCN2C(=O)CC3(CCCC3)CC2=O)CC1 | 0.12% | 1.57% | 2.97% | 1.51% | 0.47%
CC(COc1ccccc1)NC(C)C(O)c1ccc(O)cc1 (stereo not given) [isoxsuprine] | 0.69% | 2% | -0.95% | 1.95% | -1.14%
N[C@@H](Cn1ccc(=O)n(Cc2ccccc2C(=O)O)c1=O)C(=O)O | 1.86% | 3.68% | -0.19% | 1.26% | -0.16%
C#CCC(Cc1cnc2nc(N)nc(N)c2n1)c1ccc(C(=O)N[C@@H](CCC(=O)O)C(=O)O)cc1 (stereo not given in full) [pralatrexate] | 1.9% | -0.71% | -3.9% | -4.99% | -6.91%
Nc1ccc(C(=O)Nc2cccc(-c3nc(N4CCOCC4)c4oc5ncccc5c4n3)c2)cn1 | -0.93% | -2.3% | -2.43% | 0% | 20.4% (active)
C[C@H](Oc1ccc(S(C)(=O)=O)cc1C(=O)N1CCN(c2ncc(C(F)(F)F)cc2F)CC1)C(F)(F)F [bitopertin] | 1.07% | 0.78% | 1.93% | 0.34% | -3.97%
CC[C@H](NC(=O)c1c(O)c(-c2ccccc2)nc2ccccc12)c1ccccc1 [talnetant] | -0.24% | 0.6% | -1.02% | -1.22% | 2.11%
CC(C)(C)NC(=O)[C@@H]1C[C@@H]2CCCC[C@@H]2CN1C[C@@H](O)[C@H](Cc1ccccc1)NC(=O)[C@H](CC(N)=O)NC(=O)c1ccc2ccccc2n1 [saquinavir] | -9.33% | -7.46% | -1.46% | -6.25% | -22%
O=C([O-])c1ccccn1.O=C([O-])c1ccccn1.O=C([O-])c1ccccn1.[Cr+3] [chromium-picolinate] | 0.6% | 3.76% | 1.3% | -3.86% | 0.6%
CC(=O)OCC(=O)[C@@]12N=C(C)O[C@@H]1C[C@H]1[C@@H]3CCC4=CC(=O)C=C[C@]4(C)[C@H]3[C@@H](O)C[C@@]12C [Deflazacort (Calcort)] | 2.25% | -0.15% | -11.5% | 2.17% | 0.96%
CC(C)(C)NC[C@H](O)c1ccc(O)cc1Cl [meluadrine] | -1.16% | 1.91% | 1.61% | -2.53% | -3.94%
C=C(NC(=O)C(=C)NC(=O)c1csc(C2=N[C@@H]3c4csc(n4)[C@H]4NC(=O)c5csc(n5)[C@H]([C@](C)(O)[C@@H](C)O)NC(=O)[C@H]5CSC(=N5)/C(=C/C)NC(=O)[C@H]([C@@H](C)O)NC(=O)c5csc(n5)[C@]3(CC2)NC(=O)[C@H](C)NC(=O)C(=C)NC(=O)[C@H](C)NC(=O)[C@H]([C@@H](C)CC)N[C@@H]2C=Cc3c([C@H](C)O)cc(nc3[C@H]2O)C(=O)O[C@@H]4C)n1)C(N)=O [thiostrepton] | -2.64% | -1.12% | -4.03% | 1.58% | 7.51%
CC[C@@]1([C@H]2O[C@H]([C@H]3O[C@@](O)(CO)[C@H](C)C[C@@H]3C)C[C@H]2C)CC[C@H]([C@@]2(C)CC[C@]3(C[C@H](O)[C@@H](C)[C@@H]([C@H](C)[C@H](OC)[C@@H](C)C(=O)O)O3)O2)O1 | -2.66% | -0.7% | 2.93% | 27.6% (active) | 52.5% (active)
